Source: PubChem BioAssay AID1159580 (chemical genetic matrix, 2015)
About 2,000 (36%) of roughly 5,500 compounds were called active. About 18% were inconclusive and are not listed. Cut-off read from the data, not from the text of the source: active = normalized growth mostly below about 0.91 (no sharp cut-off); inconclusive = no clear call, values can overlap the other calls; inactive = mostly above about 0.92. This is one part of the list.

Experiment: chemical genetic growth profiling, strain panel (AID 1159580);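 note: tested at 20 µM; growth read once vehicle control cultures reached saturation at 30 °C; 1 = growth at the plate median or of vehicle wells; lower values mean less growth of the strain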
Settings: S. cerevisiae deletion strains, growth OD

Measured: normalized growth

CN1CCN(CC/C=C2/c3ccccc3Sc3ccc(S(=O)(=O)N(C)C)cc32)CC1
inactive: locus YAL040C, strain CLN3, hits give low values 0.997 | locus YCL061C, strain MRC1 (second series), hits give low values 1 | locus YDR363W, strain ESC2, hits give low values 0.983 | locus YER002W, strain NOP16, hits give low values 1.03 | locus YGR229C, strain SMI1, hits give low values 0.99 | locus YJR075W, strain HOC1, hits give low values 0.993 | locus YMR307W, strain GAS1, hits give low values 0.999 | locus YNL153C, strain GIM3, hits give low values 1.02 | locus YNL175C, strain NOP13, hits give low values 1.03 | locus YNL197C, strain WHI3, hits give low values 1.02 | locus YNL224C, strain SQS1, hits give low values 1.04 | locus YNL322C, strain KRE1, hits give low values 0.967 | locus YOR083W, strain WHI5 (second series), hits give low values 1.05 | locus YPL055C, strain LGE1, hits give low values 0.989
